Laboratory results as given in PubChem BioAssay AID1159580 (chemical genetic matrix, 2015).
In all, about 5,500 compounds went through this assay and about 2,000 (36%) were called active. Not shown: some 18% with an inconclusive outcome. No stated cut-off is given here; in the data, active means normalized growth mostly below about 0.91 (no sharp cut-off); inconclusive means no clear call, values can overlap the other calls; inactive means mostly above about 0.92. Some of the results follow.

Assay: chemical genetic growth profiling, strain panel (AID 1159580);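 further: tested at 20 µM; growth read once vehicle control cultures reached saturation at 30 °C; 1 = growth at the plate median or of vehicle wells; lower values mean less growth of the strain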
Details: growth OD

Measured: normalized growth

COc1nc(NC(C)C)nc(NC(C)C)n1
inactive: S. cerevisiae deletion strains, locus YJR075W, strain HOC1, hits give low values 1 | S. cerevisiae deletion strains, locus YKL009W, strain mrt4, hits give low values 1.02 | S. cerevisiae deletion strains, locus YKL068W, hits give low values 1.01 | S. cerevisiae deletion strains, locus YKL085W, strain MDH1 (second series), hits give low values 1.01 | S. cerevisiae deletion strains, locus YKL085W, strain MDH1, hits give low values 1.01 | S. cerevisiae deletion strains, locus YKL160W, strain elf1, hits give low values 1.02 | S. cerevisiae deletion strains, locus YKL190W, strain CNB1, hits give low values 1.02 | S. cerevisiae deletion strains, locus YKR001C, strain vps1, hits give low values 1.02 | S. cerevisiae deletion strains, locus YKR026C, strain gcn3, hits give low values 1.02 | S. cerevisiae deletion strains, locus YKR091W, strain srl3, hits give low values 1.02 | S. cerevisiae deletion strains, locus YLL001W, strain dnm1, hits give low values 1.02 | S. cerevisiae deletion strains, locus YLL026W, hits give low values 1.02 | S. cerevisiae deletion strains, locus YLL041C, strain sdh2, hits give low values 1.02 | S. cerevisiae deletion strains, locus YLR027C, strain aat2, hits give low values 1.03 | S. cerevisiae deletion strains, locus YLR039C, strain RIC1, hits give low values 1.02 | S. cerevisiae deletion strains, locus YLR058C, strain SHM2, hits give low values 1 | S. cerevisiae deletion strains, locus YLR102C, strain apc9, hits give low values 1.02 | S. cerevisiae deletion strains, locus YLR113W, strain HOG1, hits give low values 0.986 | S. cerevisiae deletion strains, locus YLR221C, strain rsa3, hits give low values 1.04 | S. cerevisiae deletion strains, locus YLR258W, strain gsy2, hits give low values 1.01 | S. cerevisiae deletion strains, locus YLR262C, strain YPT6 (second series), hits give low values 1.02 | S. cerevisiae deletion strains, locus YLR262C, strain YPT6, hits give low values 1.02 | S. cerevisiae deletion strains, locus YLR268W, strain sec22, hits give low values 1.01 | S. cerevisiae deletion strains, locus YLR320W, strain mms22, hits give low values 1.04 | S. cerevisiae deletion strains, locus YLR330W, strain CHS5, hits give low values 1.01 | S. cerevisiae deletion strains, locus YLR342W, strain FKS1 (second series), hits give low values 1.03 | S. cerevisiae deletion strains, locus YLR342W, strain FKS1, hits give low values 1.01 | S. cerevisiae deletion strains, locus YLR357W, strain rsc2, hits give low values 1.03 | S. cerevisiae deletion strains, locus YLR370C, strain arc18, hits give low values 1.04 | S. cerevisiae deletion strains, locus YLR371W, strain rom2, hits give low values 1.02 | S. cerevisiae deletion strains, locus YLR384C, strain iki3, hits give low values 1.03 | S. cerevisiae deletion strains, locus YLR418C, strain cdc73, hits give low values 1.01 | S. cerevisiae deletion strains, locus YML016C, strain PPZ1, hits give low values 1.01 | S. cerevisiae deletion strains, locus YML032C, strain rad52, hits give low values 1.02 | S. cerevisiae deletion strains, locus YML120C, strain ndi1, hits give low values 1.02 | S. cerevisiae deletion strains, locus YML124C, strain tub3, hits give low values 1.02 | S. cerevisiae deletion strains, locus YMR058W, strain fet3, hits give low values 1.03 | S. cerevisiae deletion strains, locus YMR078C, strain ctf18, hits give low values 1.03 | S. cerevisiae deletion strains, locus YMR125W, strain sto1, hits give low values 1.03 | S. cerevisiae deletion strains, locus YMR129W, hits give low values 1.01 | S. cerevisiae deletion strains, locus YMR205C, strain PFK2, hits give low values 1.01 | S. cerevisiae deletion strains, locus YMR223W, strain ubp8, hits give low values 1.02 | S. cerevisiae deletion strains, locus YMR231W, strain pep5, hits give low values 1.02 | S. cerevisiae deletion strains, locus YMR263W, strain SAP30, hits give low values 1.02 | S. cerevisiae deletion strains, locus YMR307W, strain GAS1, hits give low values 1.04 | S. cerevisiae deletion strains, locus YNL067W, strain RPL9B, hits give low values 1.01 | S. cerevisiae deletion strains, locus YNL071W, strain lat1, hits give low values 1.01 | S. cerevisiae deletion strains, locus YNL128W, strain TEP1, hits give low values 1 | S. cerevisiae deletion strains, locus YNL153C, strain GIM3, hits give low values 1.01 | S. cerevisiae deletion strains, locus YNL183C, strain NPR1, hits give low values 0.999 | S. cerevisiae deletion strains, locus YNL209W, strain ssb2, hits give low values 1.02 | S. cerevisiae deletion strains, locus YNL233W, strain BNI4, hits give low values 1.01 | S. cerevisiae deletion strains, locus YNL248C, strain rpa49, hits give low values 1.04 | S. cerevisiae deletion strains, locus YNL250W, strain rad50, hits give low values 1.01 | S. cerevisiae deletion strains, locus YNL271C, strain bni1, hits give low values 1.01 | S. cerevisiae deletion strains, locus YNL298W, strain CLA4, hits give low values 1.03 | S. cerevisiae deletion strains, locus YNL307C, strain MCK1, hits give low values 1.03 | S. cerevisiae deletion strains, locus YNL322C, strain KRE1 (second series), hits give low values 1.02 | S. cerevisiae deletion strains, locus YNL322C, strain KRE1, hits give low values 1 | S. cerevisiae deletion strains, locus YNR049C, strain mso1, hits give low values 1.05 | S. cerevisiae deletion strains, locus YNR052C, strain pop2, hits give low values 1.03 | S. cerevisiae deletion strains, locus YOL006C, strain TOP1, hits give low values 1.03 | S. cerevisiae deletion strains, locus YOL012C, strain htz1 1.23 | S. cerevisiae deletion strains, locus YOL147C, strain pex11, hits give low values 1.02 | S. cerevisiae deletion strains, locus YOR001W, strain rrp6, hits give low values 1.02 | S. cerevisiae deletion strains, locus YOR061W, strain CKA2, hits give low values 1 | S. cerevisiae deletion strains, locus YOR069W, strain VPS5, hits give low values 1.01 | S. cerevisiae deletion strains, locus YOR070C, strain gyp1, hits give low values 1.03 | S. cerevisiae deletion strains, locus YOR080W, strain dia2, hits give low values 1.03 | S. cerevisiae deletion strains, locus YOR083W, strain WHI5, hits give low values 1.01 | S. cerevisiae deletion strains, locus YOR106W, strain vam3, hits give low values 1.02 | S. cerevisiae deletion strains, locus YOR136W, strain idh2, hits give low values 1.02 | S. cerevisiae deletion strains, locus YOR144C, strain elg1, hits give low values 1.03 | S. cerevisiae deletion strains, locus YOR184W, strain ser1, hits give low values 1.03 | S. cerevisiae deletion strains, locus YOR231W, strain MKK1, hits give low values 1.05 | S. cerevisiae deletion strains, locus YOR265W, strain rbl2, hits give low values 1.01 | S. cerevisiae deletion strains, locus YOR270C, strain vph1, hits give low values 1.06 | S. cerevisiae deletion strains, locus YOR290C, strain snf2, hits give low values 0.997 | S. cerevisiae deletion strains, locus YOR316C, strain cot1, hits give low values 1.02 | S. cerevisiae deletion strains, locus YPL051W, strain arl3, hits give low values 1.01 | S. cerevisiae deletion strains, locus YPL055C, strain LGE1, hits give low values 1.02 | S. cerevisiae deletion strains, locus YPL078C, strain atp4, hits give low values 1.01 | S. cerevisiae deletion strains, locus YPL106C, strain sse1, hits give low values 1.01 | S. cerevisiae deletion strains, locus YPL240C, strain hsp82, hits give low values 1.01 | S. cerevisiae deletion strains, locus YPL241C, strain CIN2, hits give low values 1.02 | S. cerevisiae deletion strains, locus YPL256C, strain CLN2, hits give low values 1.08 | S. cerevisiae deletion strains, locus YPR119W, strain clb2, hits give low values 1.01 | S. cerevisiae deletion strains, locus YPR141C, strain kar3, hits give low values 1.03 | S. cerevisiae deletion strains, locus YPR163C, strain tif3, hits give low values 1.02 | S. cerevisiae deletion strains, locus YPR167C, strain met16, hits give low values 1.02 | S. cerevisiae deletion strains, strain wtn01, hits give low values 1.01 | S. cerevisiae strains, strain wild type, hits give low values 1
